{"source": "PubChem BioAssay AID1159580", "about": "(chemical genetic matrix, 2015)", "assay": "chemical genetic growth profiling, strain panel (AID 1159580);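 note: tested at 20 µM; growth read once vehicle control cultures reached saturation at 30 °C; 1 = growth at the plate median or of vehicle wells; lower values mean less growth of the strain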", "details": "growth OD", "note": "The campaign covered roughly 5,500 compounds. About 2,000 (36%) were called active. Another 18% or so got no clear call; they are omitted. The list shows a part of the results. Unmarked numbers belong to inactive results. Cut-off read from the data, not from the text of the source: active = normalized growth mostly below about 0.91 (no sharp cut-off); inconclusive = no clear call, values can overlap the other calls; inactive = mostly above about 0.92.", "data": [{"smiles": "CCCCCCCCNC(C)C(O)c1ccc(SC(C)C)cc1", "note": "(stereo not drawn)", "values": [{"measurement": "normalized growth", "setting": "S. cerevisiae deletion strains, locus YKL009W, strain mrt4, stronger effect = lower value", "result": "0.843 (active)"}, {"measurement": "normalized growth", "setting": "S. cerevisiae deletion strains, locus YKL068W, stronger effect = lower value", "result": 1.02}, {"measurement": "normalized growth", "setting": "S. cerevisiae deletion strains, locus YKL085W, strain MDH1 (second series), stronger effect = lower value", "result": 0.936}, {"measurement": "normalized growth", "setting": "S. cerevisiae deletion strains, locus YKL085W, strain MDH1, stronger effect = lower value", "result": 0.936}, {"measurement": "normalized growth", "setting": "S. cerevisiae deletion strains, locus YKL160W, strain elf1, stronger effect = lower value", "result": "0.0721 (active)"}, {"measurement": "normalized growth", "setting": "S. cerevisiae deletion strains, locus YKL190W, strain CNB1, stronger effect = lower value", "result": "0.0442 (active)"}, {"measurement": "normalized growth", "setting": "S. cerevisiae deletion strains, locus YKR001C, strain vps1, stronger effect = lower value", "result": "0.0592 (active)"}, {"measurement": "normalized growth", "setting": "S. cerevisiae deletion strains, locus YKR026C, strain gcn3, stronger effect = lower value", "result": "0.0783 (active)"}, {"measurement": "normalized growth", "setting": "S. cerevisiae deletion strains, locus YKR091W, strain srl3, stronger effect = lower value", "result": "0.0575 (active)"}, {"measurement": "normalized growth", "setting": "S. cerevisiae deletion strains, locus YLL001W, strain dnm1, stronger effect = lower value", "result": "0.0576 (active)"}, {"measurement": "normalized growth", "setting": "S. cerevisiae deletion strains, locus YLL026W, stronger effect = lower value", "result": "0.0545 (active)"}, {"measurement": "normalized growth", "setting": "S. cerevisiae deletion strains, locus YLL041C, strain sdh2, stronger effect = lower value", "result": "0.0563 (active)"}, {"measurement": "normalized growth", "setting": "S. cerevisiae deletion strains, locus YLR027C, strain aat2, stronger effect = lower value", "result": "0.053 (active)"}, {"measurement": "normalized growth", "setting": "S. cerevisiae deletion strains, locus YLR039C, strain RIC1, stronger effect = lower value", "result": "0.0765 (active)"}, {"measurement": "normalized growth", "setting": "S. cerevisiae deletion strains, locus YLR058C, strain SHM2, stronger effect = lower value", "result": "0.0441 (active)"}, {"measurement": "normalized growth", "setting": "S. cerevisiae deletion strains, locus YLR102C, strain apc9, stronger effect = lower value", "result": "0.0595 (active)"}, {"measurement": "normalized growth", "setting": "S. cerevisiae deletion strains, locus YLR113W, strain HOG1, stronger effect = lower value", "result": 1.04}, {"measurement": "normalized growth", "setting": "S. cerevisiae deletion strains, locus YLR221C, strain rsa3, stronger effect = lower value", "result": "0.0556 (active)"}, {"measurement": "normalized growth", "setting": "S. cerevisiae deletion strains, locus YLR258W, strain gsy2, stronger effect = lower value", "result": "0.0584 (active)"}, {"measurement": "normalized growth", "setting": "S. cerevisiae deletion strains, locus YLR262C, strain YPT6 (second series), stronger effect = lower value", "result": "0.0924 (active)"}, {"measurement": "normalized growth", "setting": "S. cerevisiae deletion strains, locus YLR262C, strain YPT6, stronger effect = lower value", "result": "0.0999 (active)"}, {"measurement": "normalized growth", "setting": "S. cerevisiae deletion strains, locus YLR268W, strain sec22, stronger effect = lower value", "result": "0.0594 (active)"}, {"measurement": "normalized growth", "setting": "S. cerevisiae deletion strains, locus YLR320W, strain mms22, stronger effect = lower value", "result": "0.0684 (active)"}, {"measurement": "normalized growth", "setting": "S. cerevisiae deletion strains, locus YLR330W, strain CHS5, stronger effect = lower value", "result": "0.0493 (active)"}, {"measurement": "normalized growth", "setting": "S. cerevisiae deletion strains, locus YLR342W, strain FKS1 (second series), stronger effect = lower value", "result": "0.06 (active)"}, {"measurement": "normalized growth", "setting": "S. cerevisiae deletion strains, locus YLR342W, strain FKS1, stronger effect = lower value", "result": "0.0614 (active)"}, {"measurement": "normalized growth", "setting": "S. cerevisiae deletion strains, locus YLR357W, strain rsc2, stronger effect = lower value", "result": "0.111 (active)"}, {"measurement": "normalized growth", "setting": "S. cerevisiae deletion strains, locus YLR370C, strain arc18, stronger effect = lower value", "result": "0.0598 (active)"}, {"measurement": "normalized growth", "setting": "S. cerevisiae deletion strains, locus YLR371W, strain rom2, stronger effect = lower value", "result": "0.0595 (active)"}, {"measurement": "normalized growth", "setting": "S. cerevisiae deletion strains, locus YLR384C, strain iki3, stronger effect = lower value", "result": "0.0596 (active)"}, {"measurement": "normalized growth", "setting": "S. cerevisiae deletion strains, locus YLR418C, strain cdc73, stronger effect = lower value", "result": "0.0837 (active)"}, {"measurement": "normalized growth", "setting": "S. cerevisiae deletion strains, locus YML016C, strain PPZ1, stronger effect = lower value", "result": "0.0438 (active)"}, {"measurement": "normalized growth", "setting": "S. cerevisiae deletion strains, locus YML032C, strain rad52, stronger effect = lower value", "result": "0.0627 (active)"}, {"measurement": "normalized growth", "setting": "S. cerevisiae deletion strains, locus YML120C, strain ndi1, stronger effect = lower value", "result": "0.0554 (active)"}, {"measurement": "normalized growth", "setting": "S. cerevisiae deletion strains, locus YML124C, strain tub3, stronger effect = lower value", "result": "0.0561 (active)"}, {"measurement": "normalized growth", "setting": "S. cerevisiae deletion strains, locus YMR058W, strain fet3, stronger effect = lower value", "result": "0.0583 (active)"}, {"measurement": "normalized growth", "setting": "S. cerevisiae deletion strains, locus YMR078C, strain ctf18, stronger effect = lower value", "result": "0.0681 (active)"}, {"measurement": "normalized growth", "setting": "S. cerevisiae deletion strains, locus YMR125W, strain sto1, stronger effect = lower value", "result": "0.0638 (active)"}, {"measurement": "normalized growth", "setting": "S. cerevisiae deletion strains, locus YMR129W, stronger effect = lower value", "result": "0.057 (active)"}, {"measurement": "normalized growth", "setting": "S. cerevisiae deletion strains, locus YMR205C, strain PFK2, stronger effect = lower value", "result": "0.0745 (active)"}, {"measurement": "normalized growth", "setting": "S. cerevisiae deletion strains, locus YMR223W, strain ubp8, stronger effect = lower value", "result": "0.0556 (active)"}, {"measurement": "normalized growth", "setting": "S. cerevisiae deletion strains, locus YMR231W, strain pep5, stronger effect = lower value", "result": "0.0629 (active)"}, {"measurement": "normalized growth", "setting": "S. cerevisiae deletion strains, locus YMR263W, strain SAP30, stronger effect = lower value", "result": "0.0563 (active)"}, {"measurement": "normalized growth", "setting": "S. cerevisiae deletion strains, locus YMR307W, strain GAS1, stronger effect = lower value", "result": "0.113 (active)"}, {"measurement": "normalized growth", "setting": "S. cerevisiae deletion strains, locus YNL067W, strain RPL9B, stronger effect = lower value", "result": "0.0464 (active)"}, {"measurement": "normalized growth", "setting": "S. cerevisiae deletion strains, locus YNL071W, strain lat1, stronger effect = lower value", "result": "0.0586 (active)"}, {"measurement": "normalized growth", "setting": "S. cerevisiae deletion strains, locus YNL128W, strain TEP1, stronger effect = lower value", "result": "0.0711 (active)"}, {"measurement": "normalized growth", "setting": "S. cerevisiae deletion strains, locus YNL183C, strain NPR1, stronger effect = lower value", "result": 0.916}, {"measurement": "normalized growth", "setting": "S. cerevisiae deletion strains, locus YNL209W, strain ssb2, stronger effect = lower value", "result": "0.057 (active)"}, {"measurement": "normalized growth", "setting": "S. cerevisiae deletion strains, locus YNL233W, strain BNI4, stronger effect = lower value", "result": "0.0511 (active)"}, {"measurement": "normalized growth", "setting": "S. cerevisiae deletion strains, locus YNL248C, strain rpa49, stronger effect = lower value", "result": "0.0589 (active)"}, {"measurement": "normalized growth", "setting": "S. cerevisiae deletion strains, locus YNL250W, strain rad50, stronger effect = lower value", "result": "0.849 (active)"}, {"measurement": "normalized growth", "setting": "S. cerevisiae deletion strains, locus YNL271C, strain bni1, stronger effect = lower value", "result": "0.501 (active)"}, {"measurement": "normalized growth", "setting": "S. cerevisiae deletion strains, locus YNL298W, strain CLA4, stronger effect = lower value", "result": "0.357 (active)"}, {"measurement": "normalized growth", "setting": "S. cerevisiae deletion strains, locus YNL307C, strain MCK1, stronger effect = lower value", "result": "0.0662 (active)"}, {"measurement": "normalized growth", "setting": "S. cerevisiae deletion strains, locus YNL322C, strain KRE1 (second series), stronger effect = lower value", "result": "0.0644 (active)"}, {"measurement": "normalized growth", "setting": "S. cerevisiae deletion strains, locus YNR049C, strain mso1, stronger effect = lower value", "result": "0.0544 (active)"}, {"measurement": "normalized growth", "setting": "S. cerevisiae deletion strains, locus YNR052C, strain pop2, stronger effect = lower value", "result": "0.0594 (active)"}, {"measurement": "normalized growth", "setting": "S. cerevisiae deletion strains, locus YOL006C, strain TOP1, stronger effect = lower value", "result": "0.0984 (active)"}, {"measurement": "normalized growth", "setting": "S. cerevisiae deletion strains, locus YOL012C, strain htz1", "result": "0.143 (active)"}, {"measurement": "normalized growth", "setting": "S. cerevisiae deletion strains, locus YOL147C, strain pex11, stronger effect = lower value", "result": "0.056 (active)"}, {"measurement": "normalized growth", "setting": "S. cerevisiae deletion strains, locus YOR001W, strain rrp6, stronger effect = lower value", "result": "0.0598 (active)"}, {"measurement": "normalized growth", "setting": "S. cerevisiae deletion strains, locus YOR061W, strain CKA2, stronger effect = lower value", "result": "0.0463 (active)"}, {"measurement": "normalized growth", "setting": "S. cerevisiae deletion strains, locus YOR069W, strain VPS5, stronger effect = lower value", "result": "0.0445 (active)"}, {"measurement": "normalized growth", "setting": "S. cerevisiae deletion strains, locus YOR070C, strain gyp1, stronger effect = lower value", "result": "0.0552 (active)"}, {"measurement": "normalized growth", "setting": "S. cerevisiae deletion strains, locus YOR080W, strain dia2, stronger effect = lower value", "result": "0.0613 (active)"}, {"measurement": "normalized growth", "setting": "S. cerevisiae deletion strains, locus YOR083W, strain WHI5, stronger effect = lower value", "result": "0.0558 (active)"}, {"measurement": "normalized growth", "setting": "S. cerevisiae deletion strains, locus YOR106W, strain vam3, stronger effect = lower value", "result": "0.0599 (active)"}, {"measurement": "normalized growth", "setting": "S. cerevisiae deletion strains, locus YOR136W, strain idh2, stronger effect = lower value", "result": "0.0657 (active)"}, {"measurement": "normalized growth", "setting": "S. cerevisiae deletion strains, locus YOR144C, strain elg1, stronger effect = lower value", "result": "0.0549 (active)"}, {"measurement": "normalized growth", "setting": "S. cerevisiae deletion strains, locus YOR184W, strain ser1, stronger effect = lower value", "result": "0.0604 (active)"}, {"measurement": "normalized growth", "setting": "S. cerevisiae deletion strains, locus YOR231W, strain MKK1, stronger effect = lower value", "result": 0.892}, {"measurement": "normalized growth", "setting": "S. cerevisiae deletion strains, locus YOR265W, strain rbl2, stronger effect = lower value", "result": "0.056 (active)"}, {"measurement": "normalized growth", "setting": "S. cerevisiae deletion strains, locus YOR270C, strain vph1, stronger effect = lower value", "result": "0.0763 (active)"}, {"measurement": "normalized growth", "setting": "S. cerevisiae deletion strains, locus YOR290C, strain snf2, stronger effect = lower value", "result": "0.0566 (active)"}, {"measurement": "normalized growth", "setting": "S. cerevisiae deletion strains, locus YOR316C, strain cot1, stronger effect = lower value", "result": "0.057 (active)"}, {"measurement": "normalized growth", "setting": "S. cerevisiae deletion strains, locus YPL051W, strain arl3, stronger effect = lower value", "result": "0.0586 (active)"}, {"measurement": "normalized growth", "setting": "S. cerevisiae deletion strains, locus YPL055C, strain LGE1, stronger effect = lower value", "result": "0.0576 (active)"}, {"measurement": "normalized growth", "setting": "S. cerevisiae deletion strains, locus YPL078C, strain atp4, stronger effect = lower value", "result": "0.0619 (active)"}, {"measurement": "normalized growth", "setting": "S. cerevisiae deletion strains, locus YPL106C, strain sse1, stronger effect = lower value", "result": "0.0837 (active)"}, {"measurement": "normalized growth", "setting": "S. cerevisiae deletion strains, locus YPL240C, strain hsp82, stronger effect = lower value", "result": "0.0552 (active)"}, {"measurement": "normalized growth", "setting": "S. cerevisiae deletion strains, locus YPL256C, strain CLN2, stronger effect = lower value", "result": 0.981}, {"measurement": "normalized growth", "setting": "S. cerevisiae deletion strains, locus YPR119W, strain clb2, stronger effect = lower value", "result": "0.0589 (active)"}, {"measurement": "normalized growth", "setting": "S. cerevisiae deletion strains, locus YPR141C, strain kar3, stronger effect = lower value", "result": 1.06}, {"measurement": "normalized growth", "setting": "S. cerevisiae deletion strains, locus YPR163C, strain tif3, stronger effect = lower value", "result": "0.0677 (active)"}, {"measurement": "normalized growth", "setting": "S. cerevisiae deletion strains, locus YPR167C, strain met16, stronger effect = lower value", "result": "0.0591 (active)"}, {"measurement": "normalized growth", "setting": "S. cerevisiae deletion strains, strain wtn01, stronger effect = lower value", "result": "0.0573 (active)"}, {"measurement": "normalized growth", "setting": "S. cerevisiae strains, strain wild type, stronger effect = lower value", "result": "0.0449 (active)"}]}]}
